Lmaj promast: Leishmania major promastigote growth inhibition; inhibition, % at 10 µM; 200,000 compounds, 9% hits; AID 1063; Leishmania major promastigotes, resazurin fluorescence viability; in the data active = inhibition above about 50%;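 note: promastigotes grown with compound for 44 hours at 28 °C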
INS promoter inh: TRM-6 insulin promoter activity inhibition | TRM-6 cells (human fetal islet line), insulin promoter-eGFP reporter, imaging; reporter expression induced with tamoxifen | inhibition, % at 2 µM | 130,000 compounds, 0.9% hits;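 active = inhibition above the mean plus 3 SD, with well images judged a real hit on visual review, cut at about 60% in these data, passing the limit was not always enough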
KCC2 mod: KCC2 (human) Cl- transport modulation | 190,000 compounds, 2.2% hits | B-score of Tl+ flux slope (higher = more flux/activation; lower = inhibition) at 10 µM | KCC2 cells, thallium flux FluoZin-2 fluorescence;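 active = thallium flux slope and its plate-corrected score both differing from the plate sample mean at a set confidence after two filtering rounds, in either direction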;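 note: slope of fluorescence scaled to starting intensity during 10 to 20 s after thallium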
Target sequence (Q9H2X9 whole entry, looked up): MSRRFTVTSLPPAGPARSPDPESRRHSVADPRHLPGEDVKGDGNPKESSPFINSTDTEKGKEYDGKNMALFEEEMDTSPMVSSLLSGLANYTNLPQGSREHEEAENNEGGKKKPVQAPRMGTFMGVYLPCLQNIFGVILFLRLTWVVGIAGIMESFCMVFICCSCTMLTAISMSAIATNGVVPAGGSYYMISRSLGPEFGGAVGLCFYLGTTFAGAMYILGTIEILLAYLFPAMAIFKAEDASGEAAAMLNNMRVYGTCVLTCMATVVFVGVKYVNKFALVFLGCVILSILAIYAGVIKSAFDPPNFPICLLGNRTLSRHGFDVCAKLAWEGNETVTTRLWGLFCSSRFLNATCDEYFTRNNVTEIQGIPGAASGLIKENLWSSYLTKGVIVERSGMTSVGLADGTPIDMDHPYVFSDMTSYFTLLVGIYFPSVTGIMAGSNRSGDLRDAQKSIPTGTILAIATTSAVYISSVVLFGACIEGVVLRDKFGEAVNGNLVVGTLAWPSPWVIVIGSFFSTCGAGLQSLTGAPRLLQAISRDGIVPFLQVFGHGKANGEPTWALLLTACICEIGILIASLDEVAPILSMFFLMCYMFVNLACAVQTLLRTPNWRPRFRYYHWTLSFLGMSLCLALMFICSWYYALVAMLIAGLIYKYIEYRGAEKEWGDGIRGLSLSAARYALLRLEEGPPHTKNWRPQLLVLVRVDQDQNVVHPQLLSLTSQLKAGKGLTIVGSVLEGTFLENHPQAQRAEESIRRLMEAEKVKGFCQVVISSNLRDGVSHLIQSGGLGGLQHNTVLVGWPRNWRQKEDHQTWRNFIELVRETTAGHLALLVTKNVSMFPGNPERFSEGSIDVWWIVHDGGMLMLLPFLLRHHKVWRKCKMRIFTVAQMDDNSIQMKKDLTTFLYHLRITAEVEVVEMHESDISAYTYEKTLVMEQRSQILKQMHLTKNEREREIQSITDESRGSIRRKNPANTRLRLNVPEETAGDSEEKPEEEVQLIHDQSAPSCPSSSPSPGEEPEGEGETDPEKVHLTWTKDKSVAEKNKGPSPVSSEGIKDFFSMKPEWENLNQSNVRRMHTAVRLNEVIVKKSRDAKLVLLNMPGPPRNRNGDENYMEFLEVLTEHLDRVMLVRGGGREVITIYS
Ins promoter up: MIN6 insulin promoter up-regulation | MIN6 insulin promoter-GFP reporter, high-content imaging; stronger effect = higher value | z-score at 5 µM | 190,000 compounds, 0.3% hits | AID 1625;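 active = z-score above 3 at 5 µM with at least 500 cells counted in the well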
WT yeast gro inh: growth inhibition of WT yeast, mitochondrial fusion screen | mitochondrial fusion phenotypic screen, WT strain | inhibition, % at 10 µM | 190,000 compounds, 2.1% hits | AID 1362; in the data active = inhibition above about 58%; tested in S. cerevisiae
ROMK mod: human ROMK K+ channel modulation, primary screen; P48048; Tet-inducible ROMK, thallium flux fluorescence; actives lie on both sides; B-score at 10 µM; 130,000 compounds, 2% hits; AID 1918;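 active = signal ratio slope over the read window, or its plate-corrected B-score, at least 3 SD from the plate mean, either direction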;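 note: B-score of the F/F0 ratio slope over 7 to 12 s after thallium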
Starred values were filed as active, the others as inactive; . = no result given. Only some compounds are listed: those with a hit (about 12% of all), similar ones and a draw of the others.

SMILES	Lmaj promast	INS promoter inh	KCC2 mod	Ins promoter up	WT yeast gro inh	ROMK mod
CSc1ccc(Cl)c(C(=O)Nc2ccc(N3CCOCC3)cc2)c1	-5	.	-0.097	0.06	31	0.37
CCOC(=O)c1[nH]c2ccc(Br)cc2c1NC(=O)CCN1CCC(C)CC1	41	-4	.	-0.82	3	0.13
CC(NC(=O)Nc1ccccc1)C(c1ccccc1)N1CCOCC1 (stereo not given)	52*	12	1.2	0.12	-7	1
CCOC(=O)NC(=O)CSc1nnnn1-c1ccccc1	-9	-18	0.87	.	-4	0.68
Clc1ccc(CSc2nnc(CNc3cccc(Cl)c3)o2)cc1	18	9	-0.29	0.55	81*	-0.39
CC(C)c1ccc(S(=O)(=O)/N=C2/C=C(Sc3ncn[nH]3)C(=O)c3ccccc32)cc1	99*	-118	1.7	1.3	47	-2.6*
O=C(Nc1ccccc1[N+](=O)[O-])c1nc[nH]c1C(=O)NCCO	2	-15	.	0.15	-8	.
CCN1CCN(Cc2cccc(Oc3ccc(Cl)cc3)c2)CC1	96*	-30	.	-0.28	18	-1.8
COc1ccc(CNC2CCCc3ccccc32)cc1OC (stereo not given)	13	.	0.025	0.69	-21	-1.8
CCOC(=O)CSC1=C(C#N)C(c2ccc3c(c2)OCO3)CC(=O)N1 (stereo not given)	73*	31	.	-0.35	5	-0.55
CC1CCN(S(=O)(=O)c2cc([N+](=O)[O-])ccc2Cl)CC1	55*	18	-0.14	0.71	9	-1.2
Cc1ccc2c(c1)c1c(n2C)C(=O)CCC1	-3	-41	-0.046	-0.15	0	.
COc1ccccc1/C=C(/NC(=O)c1ccc(Cl)cc1Cl)C(=O)O	-5	25	0.93	0.49	4	-0.027
Cc1cc(N2CCC(C)CC2)nc(NCc2ccccc2)n1	86*	-107	0.4	-2.8	63	-3.4
Cc1cc(Br)c(NC(=O)c2c(-c3c(Cl)cccc3Cl)noc2C)c(Br)c1	.	.	1.7	0.95	.	.
CC1=CC(=O)c2ccccc2C1=O	-1	50	0.15	.	47	.
Nc1[nH]n2c(=O)c3c(nc2c1N=Nc1ccc(Cl)cc1)CCCC3	79*	-10	.	-0.05	1	.
CC(C)c1nc2sc3c(=O)[nH]cnc3c2c2c1CCC2	9	.	-0.35	-0.64	-1	2.3
COCCCNC(=O)CCC(=O)Nc1ccc2nc(N3CCOCC3)cc(C)c2c1	2	15	-0.057	-0.89	15	.
O=C(O)C1C2C=CC(C2)C1C(=O)Nc1ccc(C(=O)N2CCCCC2)cc1 (stereo not given)	-4	12	2.2	0.67	68*	1
CCOc1ccc(NS(=O)(=O)c2ccc(NC(=S)NC(=O)CC(C)C)cc2)cc1	98*	-15	0.025	-1.4	79*	1.1
CCNC(=S)NNC(=O)c1cc(-c2cccc(C)c2)nc2ccccc12	95*	9	0.76	-0.55	29	.
CC(=O)Nc1ccc(NC(=O)c2ccc(NS(=O)(=O)c3cc(C(C)(C)C)cc(C)c3C)cc2)cc1	52*	-17	1.2	-0.13	7	0.43
Cc1cnc(NC2=NCCC2)s1	-2	.	0.3	-0.69	2	0.13
COC(=O)c1cc(CN2CCN(c3ccccc3C)CC2)ccc1O	4	-17	.	-0.79	26	-0.35
SMILES	Lmaj promast	INS promoter inh	KCC2 mod	Ins promoter up	WT yeast gro inh	ROMK mod
O=C(Nc1ccc(Br)cc1F)c1ccc2c(c1)N(Cc1ccccc1)C(=O)CS2=O (stereo not given)	100*	.	-0.34	-1.2	-3	.
CCOc1ccc(/C=N/NC(=O)c2[nH]ncc2Br)c(O)c1	99*	.	-0.5	-4.3	49	0.072
CCn1cc([N+](=O)[O-])c(C(=O)Nc2nc(-c3ccc(C)c(C)c3)c(C)s2)n1	-2	-29	0.56	-0.25	-8	.
CN(C)C=Nc1ccc2nn(-c3ccccc3)nc2c1	-1	.	-0.091	3.1*	34	-0.3
CCOC(=O)c1ccc(N2C(=O)c3n[nH]c(C)c3C2c2cccnc2)cc1 (stereo not given)	42	-18	-1.9	-0.24	7	-0.35
O=C(CC(C(=O)N1CCc2ccccc21)n1ccnc1)NCc1cccnc1 (stereo not given)	-3	-23	-0.39	.	-9	.
COc1cc2c(cc1NC(=O)CN1CCN(S(=O)(=O)c3ccccc3F)CC1)oc1ccccc12	-4	-37	0.068	3.6*	11	-0.017
Cn1c(C(=O)O)cc2c(=O)n3ccccc3nc21	.	.	-0.39	-0.25	.	.
Cc1c(NC(=O)C(C#N)=C2CCCCC2)c(=O)n(-c2ccccc2)n1C	-6	31	.	0.94	8	-0.32
CC(C)(C)c1ccc(/C=C/C(=O)c2ccc(NC3=NCCCS3)cc2)cc1	100*	.	0.16	-0.2	79	.
COCCNC(=O)CN(C)S(=O)(=O)c1ccc(Br)cc1	-6	-25	0.061	-0.07	7	0.6
O=C(CSc1nc2[nH]ncc2c(=O)n1-c1ccc(Cl)c(Cl)c1)NCc1ccccc1Cl	77*	-41	0.37	-0.25	-1	-0.95
Cc1onc(-c2c(Cl)cccc2Cl)c1C(=O)NC1C(=O)N2C1SC(C)(C)C2C(=O)O (stereo not given)	-4	-15	-0.85	.	0	-1.1
CC(C)Nc1ccc(Nc2ccnc3cc4ccccc4cc23)cc1	.	.	-0.56	-2.6	.	.
C=CCn1c(-c2cc(-c3ccccc3)sc2N)n[nH]c1=S	.	.	3.4	-0.54	.	.
Cc1cc(N/N=C/c2ccc3c(c2)OCO3)nc2ccccc12	.	.	0.11	-1.7	.	.
COc1ccc(C)cc1S(=O)(=O)N(CC(=O)Nc1cccc([N+](=O)[O-])c1)c1ccc(C)c(C)c1	50*	-97	-0.77	-0.29	-3	-0.52
O=C(CCc1ccccc1)NNC(=O)c1ccccc1C(=O)O	60*	-27	0.051	-0.83	-9	0.057
CC1CCCC(C)N1CC(O)COc1c(F)cc(Br)cc1F (stereo not given)	74*	.	0.94	0.25	-13	-0.18
CCN(CC)S(=O)(=O)c1ccc(N2CCOCC2)c(NC(=O)C2CCCC2)c1	53*	11	1.1	.	-17	1.2
O=C(CN1C(=O)CCC1=O)NNc1ccc2ccccc2c1	96*	-112	-0.36	-0.27	71*	-0.62
Cc1cc(N/N=C/c2ccccc2Br)nc2ccccc12	52*	-9	-0.19	-0.8	70*	0.37

Assay outcomes deposited in PubChem BioAssay by several laboratories.
